Reference: PubChem BioAssay AID463173 (ICCB-Longwood Screening Facility, Harvard Medical School, 2010)
The campaign covered roughly 52,000 compounds. About 4,300 (8.3%) were called active. Rule as the data show it: active = survival mostly below about 52% (no sharp cut-off); inactive = mostly above about 56%. The full list was thinned out, with actives kept by preference.

test system: DeltatarO mutant; assay: S. aureus survival, RN4220 and DeltatarO strains – OD600, teichoic acid synthesis inhibitors, primary screen (AID 463173); conditions: S. aureus RN4220 wild type/DeltatarO growth, OD600, 18 h, hits give low values, screened at 18.75 µg/mL (by protocol)

| Structure (SMILES) | survival |
| --- | --- |
| Cc1ccc(CSc2ncc(Cl)c(C(=O)Nc3sc4c(c3C(N)=O)CCCC4)n2)cc1 | 105% (inactive) |
| Cc1ccc(-c2nc3cccnc3s2)cc1NC(=O)Cc1ccccc1 | 99% (inactive) |
| COc1ccc(OC)c(NC(=O)C2CCN(S(=O)(=O)c3ccc4c(c3)CC(C)N4C(C)=O)CC2)c1 (stereo unspecified) | 75% (inactive) |
| COc1ccc(-c2noc(CSc3nnc(C)n3-c3ccc(C)cc3)n2)cc1 | 57% (active) |
| Cc1ncc(CO)c2c1Oc1nc(-c3ccccc3)nc(SCC(=O)N3CCCCC3)c1C2 | 85% (inactive) |
| COc1ccc(C(=O)N2c3ccccc3C(C)(c3ccc(Cl)cc3)CC2(C)C)cc1 (stereo unspecified) | 11% (active) |
| CCOC(=O)c1sc2ccccc2c1S(=O)(=O)N1CCN(c2cc(C)ccc2C)CC1 | 100% (inactive) |
| CCC1(CC)Cc2ccccc2-c2nc(NN)n(Cc3ccccc3)c(=O)c21 | 48% (active) |
| Cc1c(C)n(Cc2ccc(F)cc2)c2ccc(C(=O)N3CCN(c4ccc(Cl)cc4)CC3)cc12 | 83% (inactive) |
| O=C(CCNS(=O)(=O)c1ccc2c(c1)CCCC(=O)N2)NCc1ccc(Cl)cc1 | 96% (inactive) |
| O=c1c2sc3ccccc3c2n(Cc2cccc(C(F)(F)F)c2)c(=O)n1Cc1ccccc1 | 67% (inactive) |
| Cc1cc(C)cc(NC(=O)c2ccc3c(c2)nnn3C2CCCC2)c1 | 128% (inactive) |
| O=C(Nc1ccc2nc(SCC(=O)N3CCOCC3)sc2c1)c1cccc(Cl)c1 | 32% (active) |
| Cc1cccc(NC(=O)N2CCN3CCCCC3C2)c1C (stereo unspecified) | 77% (inactive) |
| CCOCCCNC(=O)c1ccc(NC(=O)N2CCCCc3ccccc32)cc1 | 89% (inactive) |
| CCCCN(CC)CCNC(=O)Cn1c(=O)c2cccn2c2cccnc21 | 80% (inactive) |
| C=CCc1cccc2cc(C(=O)Nc3cccc(Cl)c3)c(=O)oc12 | 79% (inactive) |
| CC(NC(=O)c1cc2ccccn2n1)c1ccccc1 (stereo unspecified) | 75% (inactive) |
| CN1C(=O)c2ccccc2Sc2ccc(NC(=O)NCc3cccc(Cl)c3)cc21 | 78% (inactive) |
| O=[N+]([O-])c1cc(-c2nc(-c3ccco3)no2)ccc1NCc1ccccc1 | 47% (active) |
| CCOC(=O)c1scc(-c2ccccc2)c1S(=O)(=O)N1CCN(c2ccccc2OC)CC1 | 94% (inactive) |
| Cc1oc2c(cc(NS(=O)(=O)c3ccc(C(C)C)cc3)c3ccccc32)c1C(=O)O | 42% (active) |

| Structure (SMILES) | survival |
| --- | --- |
| CN(c1ccc(Cl)cc1)S(=O)(=O)c1nnc(NC(=O)C2CCCCC2)s1 | 106% (inactive) |
| CCCNS(=O)(=O)c1ccc2[nH]c(=O)[nH]c2c1 | 96% (inactive) |
| Cc1ccc(N2CC(c3nc(-c4ccc(Cl)cc4)no3)CC2=O)cc1F (stereo unspecified) | 98% (inactive) |
| CC(=O)Nc1cccc(NC(=O)C2CCCN2C(=O)Nc2ccccc2Cl)c1 (stereo unspecified) | 113% (inactive) |
| Cc1cc(C)cc(NC(=O)N2CCC(N3CCN(Cc4ccccc4)C(=O)C3=O)CC2)c1 | 77% (inactive) |
| Cc1ccc(C(=O)Nc2c(-c3ccccc3)nc3ccccn23)cc1 | 40% (active) |
| COc1ccccc1NC(=O)N1CCN(Cc2ccccc2)CC1 | 87% (inactive) |
| CCN1C(=O)C2C(c3ccc(F)cc3)NC(CCSC)(C(=O)OC)C2C1=O (stereo unspecified) | 54% (inactive) |
| CCOC(=O)c1c(-c2ccccc2)oc2ccc(N(C(C)=O)S(=O)(=O)c3ccc(CC)cc3)cc12 | 69% (inactive) |
| COc1ccc(NC(=O)[C@@H](c2ccccc2)N2Cc3ccccc3C2=O)cc1OC | 62% (inactive) |
| COc1ccccc1C(=O)Nc1c(C(=O)c2ccccc2)oc2ccccc12 | -1% (active) |
| Cc1ccc(CNC(=O)NC2COc3ccccc3C2)cc1 (stereo unspecified) | 107% (inactive) |
| CC1CCCCN1CCCNC(=O)c1sc2ncccc2c1-n1cccc1 (stereo unspecified) | 25% (active) |
| CCOc1ccc(CCNC(=O)c2cc3c(-c4ccccc4F)nn(C)c3s2)cc1OCC | 67% (inactive) |
| CCc1ccc(-n2nc3cc(C)c(NC(=O)c4ccccc4C)cc3n2)cc1 | 89% (inactive) |
| CCc1sc(Nc2cccc(C)c2)nc1-c1cc2cccc(OC)c2oc1=O | 94% (inactive) |
| CC1(C)CC(=O)c2cc(-c3nc(-c4ccc(Cl)cc4)cs3)c(=O)n(-c3cccc(F)c3)c2C1 | 70% (inactive) |
| Cc1ccccc1NC(=O)c1ccc(NC(=O)N2CCSc3ncccc32)cc1 | -2% (active) |
| Cc1ccc(-n2nc(C)c3c(C(=O)Nc4ccc(C)cc4Cl)cc(C)nc32)cc1 | 63% (inactive) |
| COc1ccc(Nc2ncnc3onc(C)c23)cc1Cl | 87% (inactive) |
| CC1=C(C(=O)N(C)C)C(c2ccccc2Cl)NC(=O)N1 (stereo unspecified) | 76% (inactive) |
| CCOC(=O)c1cnc2ccc(OCC)cc2c1Nc1ccc(OCc2ccccc2Cl)cc1 | 9% (active) |

| Structure (SMILES) | survival |
| --- | --- |
| CCS(=O)(=O)N1CCc2cc(C(=O)Nc3cc(C(F)(F)F)ccc3Cl)ccc21 | 48% (inactive) |
| COc1ccccc1N1CCN(C(=O)CCS(=O)(=O)c2cc(Br)cc3c2N(C(C)=O)CC3)CC1 | 53% (inactive) |
| COc1ccc2c(c1)-c1nc(NC(=O)c3ccc(Cl)cc3)sc1CC2 | 96% (inactive) |
| COc1ccc(S(=O)(=O)Nc2ccc(-c3cn4ccsc4n3)cc2)cc1C | 128% (inactive) |
| COc1cc(-c2nc3cnccn3c2Nc2ccc(C(C)C)cc2)ccc1O | 66% (inactive) |
| COC(=O)c1sc(-c2ccccc2)cc1NC(=O)c1cccc(F)c1 | 94% (inactive) |
| CC(NC(=O)c1ccc2c(c1)CCN2S(=O)(=O)c1ccc(Cl)cc1)c1ccccc1 (stereo unspecified) | 67% (inactive) |
| Cc1ccc(OC(C)C(=O)Nc2nonc2-c2ccc(Br)cc2)cc1C (stereo unspecified) | 66% (inactive) |
| CCn1c2ccccc2c2cc(C3C(C#N)=C(N)Oc4n[nH]c(C(C)C)c43)ccc21 (stereo unspecified) | 3% (active) |
| CCOC(=O)N1c2ccccc2Sc2ccccc21 | 98% (inactive) |
| Cc1cccc(-n2c(=O)c3c4c(sc3n3cnnc23)CCCC4)c1 | 72% (inactive) |
| COc1ccc(OC)c(NC(=O)c2cn3c4c(ccc(Cl)c4c2=O)OC(C)C3)c1 (stereo unspecified) | 87% (inactive) |
| Cc1ccc(C)c(CN2C(=O)c3ccccc3S(=O)(=O)c3ccc(C(=O)N4CCN(c5ccccc5F)CC4)cc32)c1 | 79% (inactive) |
| COc1ccc(-c2nc(CSCC(=O)NCCc3ccc(OC)c(OC)c3)c(C)o2)cc1 | 79% (inactive) |
| CCOC(=O)C1CCN(C(=O)c2ccc3c(c2)sc2nc(-c4ccccc4)cn23)CC1 | 54% (active) |
| COc1ccc(CNC(=O)c2cc3cccc4c3n2CC(C)S4)c(OC)c1 (stereo unspecified) | 122% (inactive) |
| COc1cc(-c2nc(Cn3nnc(C(=O)Nc4cccc(Cl)c4)c3C)c(C)o2)cc(OC)c1OC | 80% (inactive) |
| COc1ccccc1CNC(=O)CN1C(=O)CCc2cc(S(=O)(=O)N3CCOCC3)ccc21 | 135% (inactive) |
| O=[N+]([O-])c1cc(-c2nc(-c3ccccc3)no2)ccc1NC1CCCCC1 | 75% (inactive) |
| Cc1nccn1S(=O)(=O)c1c(C(C)C)cc(C(C)C)cc1C(C)C | 86% (inactive) |
| COCCCNC(=O)C1CCN(Cc2nc(-c3ccc(OC)c(OC)c3)oc2C)CC1 | 88% (inactive) |
| O=C(CC1C(=O)N(c2ccc(F)cc2)C(=O)N1Cc1ccc2c(c1)OCO2)Nc1ccc(Cl)cc1 (stereo unspecified) | 43% (active) |

| Structure (SMILES) | survival |
| --- | --- |
| Cc1cc(C)cc(Nc2nc3ccccc3nc2-n2nc(C)cc2C)c1 | 23% (active) |
| Cc1ccc(-c2cc(C(=O)Oc3ccc(C#N)cc3)no2)cc1C | 50% (inactive) |
| CCOc1ccc(OCC)c(NC(=O)CN(C)S(=O)(=O)c2ccc3[nH]c(=O)oc3c2)c1 | 85% (inactive) |
| COc1ccc(CNC(=O)Nc2ccc3c(c2)N(C)C(=O)c2ccccc2S3)cc1 | 112% (inactive) |
| CC1CC(C(F)F)n2nc(C(=O)Nc3sc4c(c3C#N)CCC(C(C)(C)C)C4)nc2N1 (stereo unspecified) | 103% (inactive) |
| Cc1ccc(C)c(N2CCN(C(=O)C3CCN(S(=O)(=O)c4cn(C)cn4)CC3)CC2)c1 | 64% (inactive) |
| COc1ccc(OC)c(NC(=O)CSC2=Nc3ccccc3C3=NC(CCC(=O)NCCc4ccccc4)C(=O)N23)c1 (stereo unspecified) | 80% (inactive) |
| COc1ccccc1-c1c(C)nn2c(C(F)(F)F)cc(-c3ccccc3)nc12 | 41% (inactive) |
| Cc1ccc2nc(N(Cc3cccnc3)C(=O)c3ccc4c(c3)OCCO4)sc2c1 | 70% (inactive) |
| Cc1ccc(S(=O)(=O)c2cn(CC(=O)Nc3ccc(Cl)cc3)c3ccc(F)cc3c2=O)cc1C | 53% (inactive) |
| COc1ccccc1N1CCN(C(=O)Cn2ncc3ccsc3c2=O)CC1 | 114% (inactive) |
| Cc1nn(CCC(=O)NCc2ccc(N(C)C)cc2)c(=O)c2nn(-c3ccccc3)c(C)c12 | 95% (inactive) |
| Cn1c(=O)c2c(nc(N3CCOCC3)n2Cc2ccccc2)n(C)c1=O | 52% (inactive) |
| S=C(NCCCN1CCOCC1)N1CCN(c2ccccc2)CC1 | 84% (inactive) |
| O=C(Cn1cc(C(=O)C2CCCCC2)c2ccccc21)Nc1ccccc1Cl | 76% (inactive) |
| CCCN1C(=O)c2[nH]nc(-c3ccccc3O)c2C1c1ccc(OCc2ccccc2)c(OC)c1 (stereo unspecified) | 44% (active) |
| Cc1cccc(Cn2c(SCc3ccc(C(=O)NCCc4ccccc4)cc3)nc3cccnc32)c1 | 115% (inactive) |
| CCC(=O)N1c2ccccc2CC1C(=O)NCCc1ccccc1 (stereo unspecified) | 69% (inactive) |
| COc1cc(NC(=O)N2CCC3(CC2)Nc2ccccc2-n2cccc23)cc(OC)c1OC | 101% (inactive) |
| COc1cccc(C(=O)NCC(c2ccc3c(c2)OCO3)N2CCN(C)CC2)c1 (stereo unspecified) | 112% (inactive) |
